For some assays here: Results with a measured potency or affinity are listed apart.
What was measured:
Set-up in all cases: scale not given: direction of the effect not stated beside the values
[1] = target: Protein translocase subunit SecA (Escherichia coli (strain K12)) (UniProt P10408); experiment: Assay to Identify E. coli SecA ATPase Inhibitors; type: functional; settings: 30 µM
[2] = target: T1, Ubiquitin-activating enzyme e1, putative (Leishmania donovani (strain BPK282A1)) (UniProt E9BSI1); experiment: Leishmania donovani Ubiquitin Activating Enzyme (LdE1); type: functional; settings: 30 µM
T1 sequence (whole entry): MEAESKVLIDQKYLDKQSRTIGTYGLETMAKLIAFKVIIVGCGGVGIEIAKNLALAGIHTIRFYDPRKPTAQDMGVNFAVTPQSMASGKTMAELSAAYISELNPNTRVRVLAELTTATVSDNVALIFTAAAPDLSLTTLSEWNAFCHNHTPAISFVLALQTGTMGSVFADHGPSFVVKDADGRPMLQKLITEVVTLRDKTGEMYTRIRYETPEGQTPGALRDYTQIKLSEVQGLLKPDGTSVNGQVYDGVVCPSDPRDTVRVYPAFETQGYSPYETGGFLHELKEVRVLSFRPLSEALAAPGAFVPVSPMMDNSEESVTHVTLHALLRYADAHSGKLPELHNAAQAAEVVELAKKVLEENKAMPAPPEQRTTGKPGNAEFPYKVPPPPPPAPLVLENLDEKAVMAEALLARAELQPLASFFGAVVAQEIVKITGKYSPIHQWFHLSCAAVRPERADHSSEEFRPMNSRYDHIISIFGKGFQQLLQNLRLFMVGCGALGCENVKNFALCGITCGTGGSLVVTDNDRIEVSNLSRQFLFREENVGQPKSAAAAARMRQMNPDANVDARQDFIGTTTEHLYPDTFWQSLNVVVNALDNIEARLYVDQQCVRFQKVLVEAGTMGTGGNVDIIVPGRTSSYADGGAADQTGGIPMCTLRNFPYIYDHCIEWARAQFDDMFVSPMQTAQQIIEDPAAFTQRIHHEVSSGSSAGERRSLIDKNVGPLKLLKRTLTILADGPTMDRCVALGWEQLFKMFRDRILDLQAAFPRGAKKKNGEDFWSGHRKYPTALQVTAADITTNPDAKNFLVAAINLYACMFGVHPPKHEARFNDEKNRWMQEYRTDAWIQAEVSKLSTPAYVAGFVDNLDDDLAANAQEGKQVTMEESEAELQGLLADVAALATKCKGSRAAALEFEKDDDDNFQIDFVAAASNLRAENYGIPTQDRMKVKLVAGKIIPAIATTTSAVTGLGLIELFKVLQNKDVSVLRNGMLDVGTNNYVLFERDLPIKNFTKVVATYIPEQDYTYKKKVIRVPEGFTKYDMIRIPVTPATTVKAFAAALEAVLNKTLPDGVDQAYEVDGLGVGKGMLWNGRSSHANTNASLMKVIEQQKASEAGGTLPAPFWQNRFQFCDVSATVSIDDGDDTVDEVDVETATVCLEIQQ

[3] = target: AMP-activated protein kinase, AMPK (Homo sapiens) (UniProt P54646+O43741+P54619+Q9UGJ0+Q9Y478+Q13131+Q9UGI9); experiment: AMP-dependent Kinase enzyme assay. An in vitro enzyme assay that detects ADP turnover that is directly proportional to AMPK activity. This uses naive AMPK that is activated during the assay with MK-8722; type: functional; settings: 30 µM
[4] = target: Sialic acid-binding Ig-like lectin 9 (Homo sapiens) (UniProt Q9Y336); experiment: Hs-Siglec9 ALPHAscreen SOP 20170721; settings: 10 µM
Chain of Sialic acid-binding Ig-like lectin 9 (Homo sapiens) (Q9Y336 whole entry): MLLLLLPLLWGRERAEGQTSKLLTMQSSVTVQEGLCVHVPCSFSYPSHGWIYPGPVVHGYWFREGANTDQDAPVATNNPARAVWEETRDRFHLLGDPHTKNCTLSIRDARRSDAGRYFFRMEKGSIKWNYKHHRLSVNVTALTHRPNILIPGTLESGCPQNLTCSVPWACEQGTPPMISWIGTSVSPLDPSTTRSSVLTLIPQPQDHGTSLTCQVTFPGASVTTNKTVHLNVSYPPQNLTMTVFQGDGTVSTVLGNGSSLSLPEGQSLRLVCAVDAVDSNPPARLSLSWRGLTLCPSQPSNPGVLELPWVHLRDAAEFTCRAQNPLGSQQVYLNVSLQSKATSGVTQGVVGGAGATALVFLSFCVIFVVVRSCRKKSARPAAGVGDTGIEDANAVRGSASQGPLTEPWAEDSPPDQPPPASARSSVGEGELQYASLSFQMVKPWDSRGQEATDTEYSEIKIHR

[5] = test system: Trypanosoma cruzi; experiment: Trypanosoma cruzi phosphomannomutase and mannose-1-phosphate guanylyltransferase assay; type: functional; settings: 10 µM
[6] = target: T2, Arginase-2, mitochondrial (Homo sapiens) (UniProt P78540); experiment: in vitro enzyme assay to detect the production of urea directly proportional to the activity of Arginase II; type: functional; settings: 33.3 µM; also: in the data most compounds retested in dose-response had high values
T2 sequence (whole entry): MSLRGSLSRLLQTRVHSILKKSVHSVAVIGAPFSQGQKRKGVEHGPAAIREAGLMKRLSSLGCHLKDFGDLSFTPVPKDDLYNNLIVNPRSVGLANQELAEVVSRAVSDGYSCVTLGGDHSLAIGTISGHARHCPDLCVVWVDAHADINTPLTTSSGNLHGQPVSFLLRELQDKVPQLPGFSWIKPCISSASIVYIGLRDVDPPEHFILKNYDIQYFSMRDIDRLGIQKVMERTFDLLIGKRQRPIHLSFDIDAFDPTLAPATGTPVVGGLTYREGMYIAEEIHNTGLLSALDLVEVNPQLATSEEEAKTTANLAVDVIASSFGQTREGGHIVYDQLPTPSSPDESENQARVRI

[7] = target: T3, Proteasome subunit beta (Trypanosoma cruzi) (UniProt O96673); experiment: Trypanosoma cruzi proteasome chymotrypsin-like activity (TcProtChymo) assay.; also: in the data most compounds retested in dose-response had high values; type: functional; settings: 9.37 µM
T3 sequence (whole entry): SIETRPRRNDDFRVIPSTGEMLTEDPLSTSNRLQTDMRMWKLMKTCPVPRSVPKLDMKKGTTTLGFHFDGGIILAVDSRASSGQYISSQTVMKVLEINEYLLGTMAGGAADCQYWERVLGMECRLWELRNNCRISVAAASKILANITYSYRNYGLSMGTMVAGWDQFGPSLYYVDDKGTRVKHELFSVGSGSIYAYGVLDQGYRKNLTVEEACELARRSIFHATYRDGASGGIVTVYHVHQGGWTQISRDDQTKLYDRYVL

[8] = organism: Homo sapiens; experiment: To identify inhibition of the IFN signalling (Jak-Stat) pathway via expression of an eGFP reporter gene under the control of an IFN-stimulated response element (ISRE) containing MxA promoter.; type: functional; settings: 30 µM
[9] = target: T4, Tyrosyl-tRNA synthetase, putative (Trypanosoma cruzi (strain CL Brener)) (UniProt Q4DSP6); experiment: Trypanosoma cruzi tyrosyl tRNA synthetase (TcYRS) _High Tyrosine SOP; type: functional; settings: 30 µM; also: in the data most compounds retested in dose-response had high values
T4 sequence (whole entry): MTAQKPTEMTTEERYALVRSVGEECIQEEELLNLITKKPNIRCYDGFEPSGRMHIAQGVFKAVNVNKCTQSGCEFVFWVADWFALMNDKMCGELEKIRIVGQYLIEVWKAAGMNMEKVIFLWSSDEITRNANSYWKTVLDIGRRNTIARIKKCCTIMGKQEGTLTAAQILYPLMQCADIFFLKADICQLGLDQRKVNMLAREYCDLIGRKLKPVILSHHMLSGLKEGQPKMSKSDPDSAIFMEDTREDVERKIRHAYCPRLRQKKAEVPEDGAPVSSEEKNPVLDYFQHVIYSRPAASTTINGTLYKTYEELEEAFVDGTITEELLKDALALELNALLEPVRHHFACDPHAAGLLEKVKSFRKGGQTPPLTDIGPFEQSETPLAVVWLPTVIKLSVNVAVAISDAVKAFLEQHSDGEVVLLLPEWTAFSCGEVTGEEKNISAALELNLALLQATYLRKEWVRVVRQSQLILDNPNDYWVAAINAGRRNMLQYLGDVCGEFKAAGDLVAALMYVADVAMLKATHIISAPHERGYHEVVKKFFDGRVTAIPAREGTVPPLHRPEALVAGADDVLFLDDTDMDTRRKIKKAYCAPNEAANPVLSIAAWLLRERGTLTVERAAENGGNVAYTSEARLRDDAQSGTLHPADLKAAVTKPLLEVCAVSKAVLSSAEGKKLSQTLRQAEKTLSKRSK

[10] = target: T4, Tyrosyl-tRNA synthetase, putative (Trypanosoma cruzi (strain CL Brener)); experiment: Trypanosoma cruzi tyrosyl tRNA synthetase (TcYRS) SOP; type: functional; settings: 30 µM
[11] = target: Chromo domain-containing protein 1 (Saccharomyces cerevisiae (strain ATCC 204508 / S288c) (Baker's yeast)) (UniProt P32657); experiment: ScCHD-1 Enzyme Inhibition Assay; type: functional; settings: 30 µM; also: in the data most compounds retested in dose-response had high values
Chain of Chromo domain-containing protein 1 (Saccharomyces cerevisiae (strain ATCC 204508 / S288c) (Baker's yeast)) (P32657 whole entry, the tested form may be a part): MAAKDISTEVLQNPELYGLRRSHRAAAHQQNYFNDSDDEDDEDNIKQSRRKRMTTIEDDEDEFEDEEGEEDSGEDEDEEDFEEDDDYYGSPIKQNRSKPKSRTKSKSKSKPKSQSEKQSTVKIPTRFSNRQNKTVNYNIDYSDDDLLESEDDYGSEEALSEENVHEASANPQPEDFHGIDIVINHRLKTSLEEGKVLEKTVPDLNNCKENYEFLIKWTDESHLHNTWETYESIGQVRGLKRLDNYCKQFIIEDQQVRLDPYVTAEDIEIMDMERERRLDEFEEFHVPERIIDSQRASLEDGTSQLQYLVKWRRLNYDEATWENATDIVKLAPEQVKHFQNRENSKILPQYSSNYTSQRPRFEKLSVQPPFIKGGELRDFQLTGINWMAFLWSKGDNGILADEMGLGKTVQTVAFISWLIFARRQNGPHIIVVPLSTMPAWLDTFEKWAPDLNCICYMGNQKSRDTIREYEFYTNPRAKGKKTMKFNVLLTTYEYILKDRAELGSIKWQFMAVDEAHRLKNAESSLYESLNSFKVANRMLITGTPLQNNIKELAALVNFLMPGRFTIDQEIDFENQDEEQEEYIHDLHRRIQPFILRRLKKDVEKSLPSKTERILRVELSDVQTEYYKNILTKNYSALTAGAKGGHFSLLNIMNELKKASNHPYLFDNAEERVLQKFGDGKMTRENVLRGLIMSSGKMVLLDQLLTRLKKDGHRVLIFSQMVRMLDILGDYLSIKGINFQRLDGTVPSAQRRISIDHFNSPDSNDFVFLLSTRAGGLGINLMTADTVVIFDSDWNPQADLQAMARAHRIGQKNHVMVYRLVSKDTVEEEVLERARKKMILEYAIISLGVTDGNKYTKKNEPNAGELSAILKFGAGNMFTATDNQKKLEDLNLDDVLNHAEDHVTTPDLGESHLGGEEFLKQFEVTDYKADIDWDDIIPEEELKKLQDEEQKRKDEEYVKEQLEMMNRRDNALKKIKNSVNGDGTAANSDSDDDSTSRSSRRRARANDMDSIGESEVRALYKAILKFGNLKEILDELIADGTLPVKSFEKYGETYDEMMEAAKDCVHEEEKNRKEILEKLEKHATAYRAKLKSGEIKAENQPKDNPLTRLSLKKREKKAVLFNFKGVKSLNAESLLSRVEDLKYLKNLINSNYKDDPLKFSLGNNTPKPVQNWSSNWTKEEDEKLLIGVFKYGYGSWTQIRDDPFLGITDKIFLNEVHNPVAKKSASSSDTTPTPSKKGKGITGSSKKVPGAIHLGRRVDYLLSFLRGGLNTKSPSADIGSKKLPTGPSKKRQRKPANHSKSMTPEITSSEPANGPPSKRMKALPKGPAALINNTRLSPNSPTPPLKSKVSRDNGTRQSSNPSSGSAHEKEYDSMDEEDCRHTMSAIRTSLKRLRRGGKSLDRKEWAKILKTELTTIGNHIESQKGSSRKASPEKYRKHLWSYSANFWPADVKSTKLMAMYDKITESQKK

Chain of Protein translocase subunit SecA (Escherichia coli (strain K12)) (P10408 whole entry): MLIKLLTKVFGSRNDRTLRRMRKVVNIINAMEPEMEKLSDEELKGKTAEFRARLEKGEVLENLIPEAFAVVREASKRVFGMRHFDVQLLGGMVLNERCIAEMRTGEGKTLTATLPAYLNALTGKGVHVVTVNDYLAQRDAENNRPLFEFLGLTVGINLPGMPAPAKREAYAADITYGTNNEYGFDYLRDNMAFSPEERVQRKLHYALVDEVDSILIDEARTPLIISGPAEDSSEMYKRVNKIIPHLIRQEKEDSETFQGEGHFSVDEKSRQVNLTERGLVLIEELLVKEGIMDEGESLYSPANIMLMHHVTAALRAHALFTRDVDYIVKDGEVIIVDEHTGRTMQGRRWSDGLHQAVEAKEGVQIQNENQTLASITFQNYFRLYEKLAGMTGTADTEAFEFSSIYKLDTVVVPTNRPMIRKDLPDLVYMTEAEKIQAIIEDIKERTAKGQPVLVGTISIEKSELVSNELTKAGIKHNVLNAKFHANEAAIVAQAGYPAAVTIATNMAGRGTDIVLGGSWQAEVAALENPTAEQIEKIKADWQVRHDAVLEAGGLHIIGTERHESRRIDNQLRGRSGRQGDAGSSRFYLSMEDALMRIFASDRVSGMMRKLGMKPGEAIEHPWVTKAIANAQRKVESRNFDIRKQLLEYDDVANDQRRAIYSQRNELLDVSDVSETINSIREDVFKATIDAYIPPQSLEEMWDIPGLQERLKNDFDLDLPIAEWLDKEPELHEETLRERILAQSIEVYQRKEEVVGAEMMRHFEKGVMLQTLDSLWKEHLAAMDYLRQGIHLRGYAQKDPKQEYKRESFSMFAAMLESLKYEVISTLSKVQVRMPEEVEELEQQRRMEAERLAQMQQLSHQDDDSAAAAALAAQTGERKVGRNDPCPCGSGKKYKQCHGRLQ

Compound | Percent Effect [1] | Percent Effect [2] | Percent Effect [3] | Percent Effect [4] | Percent Effect [5] | Percent Effect [6] | Percent Effect [7] | Percent Effect [8] | Percent Effect [9] | Percent Effect [10] | Percent Effect [11]
CCCC1CCCN(Cc2csc(-c3cnn(C)c3)n2)CC1 (configuration not stated) | -2.48% | -5.26% | -0.945% | -3.96% | -0.376% | -5.75% | 20.4% | 20.6% | 8.33% | 19.5% | -4.84%
CCc1nnc2n1CCN(C(=O)C(C)COCc1ccccc1)C2 (configuration not stated) | -1.9% | 10.5% | 0.611% | -4.15% | 7.94% | -1.44% | 6.68% | -1.54% | 3.45% | 16.1% | -2.72%
Cc1nn(C)c(C)c1C1CCCN1Cc1noc(C2CC2)n1 (configuration not stated) | 2% | 15.8% | -5.38% | -11.5% | -8.87% | 3.96% | 15.5% | 8.86% | 8.37% | 6.17% | -6.57%
CCc1nc(C)c(C(=O)NCCNc2ncccn2)s1 | -4.61% | 15.8% | -1.87% | -4.05% | -2.52% | 0% | 2.28% | -2.51% | 9.36% | 16.1% | -3.7%
O=C(NCCCN1CCCC1)c1n[nH]c(=O)c2ccccc12 | -2.88% | 20.8% | 0.621% | -1.51% | -10.7% | 2.13% | 5.74% | 11.3% | 6.8% | 12.2% | -6.65%
Cc1ccc(CNC2CCCc3c2cnn3C)s1 (configuration not stated) | -5.39% | 13% | 5.11% | 1.58% | 6.95% | 0.21% | 17.1% | 9% | 9.52% | 21.2% | -7.9%
Cc1ccc(C(=O)N2CCN(CC(O)c3ccc(F)cc3)CC2)s1 (configuration not stated) | -2.93% | 7.89% | 6.49% | 18.1% | -0.564% | 0.766% | 4.34% | 13.7% | 5.39% | 9.76% | -0.68%
Nc1cc(N2CCCC2c2cnccn2)ncn1 (configuration not stated) | -0.532% | 9.46% | -1.66% | -2.65% | 2.96% | -5.34% | 14.8% | 2.07% | 8.6% | 14.3% | -13.1%
COc1cccc2cc(CNC(C)(C)C(=O)N3CCC(O)CC3)oc12 | -4.3% | 5.06% | -3.21% | -2.38% | 7.08% | -0.76% | -6.14% | -31.3% | 6.4% | 3.8% | -3.05%
Cc1noc([C@H]2C[C@@H]3CCN(C(=O)C4CCOCC4)C[C@H]3O2)n1 | -3.88% | 0% | 7.28% | 1.95% | -3.81% | 8.6% | 17% | -2.45% | 1.08% | 5.13% | 3.17%
CN(C)C(=O)N1CCOCC2(CCN(c3ncccn3)C2)C1 (configuration not stated) | -4.78% | 8.11% | -5.27% | 28.6% | 6.35% | -1.24% | 5.75% | -36.2% | 6.45% | 11.1% | -5.72%
O=C(c1ccsc1)N1CC[C@H]2C[C@@H](c3nnc(C4CC4)o3)O[C@@H]2C1 | -1.93% | 7.79% | 1.35% | -4.04% | -1.08% | 12.3% | 19.5% | -4.29% | 2.12% | 11.5% | -7.52%
CN(Cc1ccc(F)cc1)C(=O)NCc1nnc2n1CCCCC2 | -8.45% | 12.7% | -3.69% | 5.52% | 10.5% | -6.08% | 7.62% | 15.3% | 6.4% | 13.9% | -15%
Cc1ccc(NC(=O)NC(C)c2nc[nH]n2)cc1 (configuration not stated) | -6.05% | -10.8% | -1.56% | -5.4% | -1.86% | -0.248% | 15.9% | -15.4% | 1.07% | 1.24% | -1.66%
C[C@H](O)CNC(=O)c1cnc(-c2ccccc2)nc1O | -3.97% | 10.8% | -6.61% | 24.9% | 4.83% | 19.1% | 11.7% | -5.82% | 2.65% | 17.1% | -9.28%
CN(C)[C@@H]1CCN(C(=O)c2ccsc2)[C@H]1Cc1cnn(C)c1 | -3.13% | 0% | 12.6% | 1.61% | -3.15% | -1.63% | 12.2% | 4.21% | 3.19% | -1.28% | 2.12%
Cc1cc(C)n(C2CCCN(C(=O)CCNS(C)(=O)=O)C2)n1 (configuration not stated) | 2.69% | -6.33% | -12.4% | -1.59% | -0.103% | 7.53% | 8.58% | 12.6% | 2.08% | 7.59% | -22.7%
CCc1ccccc1C(=O)N1CCN(S(C)(=O)=O)[C@@H](C)C1 | 2.08% | 2.74% | 0.603% | 7.54% | 5.09% | 3.18% | 8.34% | -4.78% | 1.07% | 0% | -1.37%
Cc1ccc(NC2CCN(C(=O)COc3cccnc3)CC2)nn1 | -5.07% | 21.5% | -3.6% | -4.99% | -0.923% | -1.94% | 14.1% | 12.9% | 4.17% | 15.2% | -15.5%
Cc1cccc(CNC(CN2CCN(C)CC2)c2ccccc2)c1 (configuration not stated) | -2.61% | 8.11% | -13.3% | 17.7% | 3.23% | 29.5% | 7.3% | 25.7% | 5.38% | 11.1% | -5.02%
O=C(NCc1ccccc1F)N1CCC(C2OCCO2)CC1 | -3.95% | 7.89% | -0.484% | -1.41% | -5.94% | -5.92% | 7.19% | -6.9% | 4.25% | 7.79% | -3.04%
Cn1c(CC2CCS(=O)(=O)C2)nnc1SCCOc1cccc(Cl)c1 (configuration not stated) | -2.94% | 10.8% | -5.55% | 20.9% | 4.99% | 3.23% | 14.8% | -7.24% | 4.3% | 16.1% | -10.4%
